Experimental findings from ChEMBL document CHEMBL1157539, “Thousands of chemical starting points for antimalarial lead identification” (Nature, 2010) are described below.

Holding throughout (format): functional
The test system of experiment [1] is Plasmodium falciparum. Description: GSK_TCMDC: Inhibition of Plasmodium falciparum 3D7 in whole red blood cells, using parasite LDH activity as an index of growth. Test compounds present at 2uM.
Experiment [2] relates to Plasmodium falciparum. The experiment is described as follows: GSK_TCMDC: Inhibition of Plasmodium falciparum Dd2 in whole red blood cells, using parasite LDH activity as an index of growth. Test compounds present at 2uM.
In experiment [3] the test system is HepG2. The experiment is described as follows: GSK_TCMDC: Percent inhibition of human HepG2 cell line. Test compounds present at 10uM.

In the case of `CCCC(C(CC1CCC(C)CC1)C(=O)NC(CCCNc1ncccn1)C(=O)Nc1nccs1)N(O)C=O` (stereo not given), the Inhibition in experiment [1] stood at 98%; in experiment [2] it was 98%; in experiment [3] it was 10%.

For the molecule `Cc1nc(-c2cccc(NC(C)C(=O)Nc3cc(C(F)(F)F)ccc3N3CCOCC3)c2)cs1` (stereo not given), the Inhibition in experiment [1] came to 82%; in experiment [2], 97%; in experiment [3], 3%.

As for `COc1cc(C(=O)N2COCC(CCCN3CCC(N4CCCC4)CC3)(c3ccc(Cl)c(Cl)c3)C2)cc(OC)c1OC` (stereo not given), the Inhibition in experiment [1] worked out at 95%; in experiment [2] it was 70%; in experiment [3], 5%.

As to `Cc1ccc2nc(C)cc(N/N=C/c3ccc([N+](=O)[O-])cc3)c2c1`, the Inhibition in experiment [1] is given as 100%; in experiment [2] it was 15%; in experiment [3], 10%.

For the molecule `Cc1cc(N2CCN(CC3CCN(C)CC3)CC2)nc(Nc2ccc(Cl)cc2)n1`, the Inhibition is 99% in experiment [1], 89% in experiment [2] and 20% in experiment [3].

In the case of `C/C=C/COc1ccc2ccccc2c1CNCCCCCCCCNCc1c(OC/C=C/C)ccc2ccccc12.CS(=O)(=O)O.O`, the Inhibition in experiment [1] amounted to 87%; in experiment [2], 86%; in experiment [3], 100%.

Turning to `COc1cc(O)c2c(=O)c(OC)c(-c3cccc(Cl)c3OCC(=O)O)oc2c1OC`, the Inhibition in experiment [1] is reported as 100%; in experiment [2], 0%; in experiment [3], 0%.

With `COc1ccc(CNc2nc(NCc3ccc(C(F)(F)F)cc3)c3cc(OC)c(OC)cc3n2)cc1OC`, the Inhibition in experiment [1] amounted to 100%; in experiment [2], 100%; in experiment [3], 80%.

On to `CN1CCN(Cc2cc(NC(=O)c3ccc(-c4ccc(Cl)cc4Cl)cc3)ccc2-c2ccccc2)CC1`, for which the Inhibition is reported as 95% in experiment [1], 21% in experiment [2] and 52% in experiment [3].

For `CCN1CCC(N(Cc2ccc(-c3ccc(C(F)(F)F)s3)cc2)C(=O)Cn2c(CCc3cccc(F)c3F)nc(=O)c3ccccc32)CC1.O=C(O)C(O)C(O)C(=O)O`, the Inhibition came to 93% in experiment [1], 95% in experiment [2] and 47% in experiment [3].
